Test [1] in a line: CCTE_Shafer_MEA_dev_active_electrodes_number: CCTE's Neural Network Formation Assay for Number of Active Electrodes, Shafer Lab (AID 2284040; active = hit-call score of the fitted dose curve at least 0.9, where 1 is the maximum;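 for AC50: potency for loss of active electrodes versus DMSO so lower counts are hits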). In a few lines:
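Primary rat cortical neurons on 16-electrode MEA wells, exposed from day 0 through day 12 with compound renewed at DIV 5 and 9 feeds. Active electrodes (mean firing ≥5 spikes/min) counted at DIV 5, 7, 9, 12; trapezoidal AUC across days, loss-of-signal versus DMSO.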

For test [2], the target named is Estrogen receptor (Homo sapiens) (UniProt P03372). As to the kind of experiment: CCTE_Deisenroth_AIME_384WELL_LUC_Shift: CCTE's 384-well Estrogen Receptor Transactivation Assay with AIME metabolic competence data shift (ERTA luciferase; difference in metabolism positive and negative), Deisenroth Lab (AID 2284041).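 Note: shift is response with S9 minus without S9 so positive means metabolism raised ER signal.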 In a few lines: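 Test chemicals (0.002–200 uM, 10-point) were pre-incubated 2 h with alginate microspheres containing phenobarbital/beta-naphthoflavone-induced male Sprague Dawley rat liver S9 or water, then medium was transferred to VM7Luc4E2 cells for 24 h luciferase readout; shift = S9-positive minus S9-negative normalized response.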
Estrogen receptor (Homo sapiens), sequence (P03372 whole entry, looked up): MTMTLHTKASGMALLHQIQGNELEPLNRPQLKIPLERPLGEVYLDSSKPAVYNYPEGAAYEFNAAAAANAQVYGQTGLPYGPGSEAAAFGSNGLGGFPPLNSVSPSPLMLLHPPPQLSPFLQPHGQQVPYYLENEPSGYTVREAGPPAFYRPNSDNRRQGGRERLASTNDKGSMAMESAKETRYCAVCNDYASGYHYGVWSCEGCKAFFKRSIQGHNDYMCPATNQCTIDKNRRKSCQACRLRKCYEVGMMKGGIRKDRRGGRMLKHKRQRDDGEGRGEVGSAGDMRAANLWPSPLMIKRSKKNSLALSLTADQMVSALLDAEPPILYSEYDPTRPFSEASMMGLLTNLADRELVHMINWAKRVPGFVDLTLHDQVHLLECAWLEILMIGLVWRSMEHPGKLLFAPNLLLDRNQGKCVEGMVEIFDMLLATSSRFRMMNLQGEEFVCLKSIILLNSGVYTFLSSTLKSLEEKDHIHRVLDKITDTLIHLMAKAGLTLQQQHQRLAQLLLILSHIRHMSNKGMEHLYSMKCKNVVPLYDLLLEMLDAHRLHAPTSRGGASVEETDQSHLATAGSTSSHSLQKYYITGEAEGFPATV

A short description of test [3]: CCTE_Shafer_MEA_dev_burst_rate: CCTE's Neural Network Formation Assay for Burst Rate, Shafer Lab (AID 2284042).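 For AC50: potency for loss of burst rate below DMSO control.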 In a few lines:
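Cells plated, treated day 0; recorded DIV 5, 7, 9, 12; fed and re-treated DIV 5, 9. Endpoint: bursts per recording time, active-electrode well mean, trapezoidal AUC, fitted in decreasing direction against DMSO baseline.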

Test [4] can be described thus: CCTE_Shafer_MEA_dev_bursting_electrodes_number: CCTE's Neural Network Formation Assay for Number of Bursting Electrodes, Shafer Lab (AID 2284043; active = hit-call score of the fitted dose curve at least 0.9, where 1 is the maximum;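 for AC50: potency is for loss of bursting electrodes relative to DMSO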). The essentials: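 Read-out is the per-well number of electrodes bursting at least once every 2 minutes, recorded on days 5, 7, 9 and 12 and collapsed by trapezoidal area under the curve. Cultures were primary rat cortical neurons on MEA plates, treated continuously from plating.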

The nature of test [5]: CCTE_Shafer_MEA_dev_per_burst_interspike_interval: CCTE's Neural Network Formation Assay for Burst Interspike Interval, Shafer Lab (AID 2284044).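 For AC50: potency for a decrease of within-burst interspike interval below DMSO level.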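 Note: mean spike spacing inside bursts as AUC over recordings on days 5 7 9 12.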 The essentials:
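Spontaneous activity of maturing rat cortical networks is recorded on DIV 5, 7, 9 and 12 under chronic compound exposure beginning at plating. Endpoint: burst interspike interval well-mean, collapsed into trapezoidal AUC and fitted in the negative direction relative to DMSO.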

A short description of test [6]: CCTE_Shafer_MEA_dev_burst_duration_mean: CCTE's Neural Network Formation Assay for Mean Burst Duration, Shafer Lab (AID 2284045).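 For AC50: curve fitted for loss meaning shorter burst duration than DMSO.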 The essentials:
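Read-out: average first-to-last-spike interval within single-electrode bursts, averaged over bursting electrodes per well, then summarised as area under the curve across days 5, 7, 9 and 12. Developing rat cortical networks were exposed from day 0.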

The nature of test [7]: CCTE_Shafer_MEA_dev_interburst_interval_mean: CCTE's Neural Network Formation Assay for Mean Interburst Interval, Shafer Lab (AID 2284046).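 Note: well-mean interburst interval of bursting electrodes as AUC over four recording days; curve fitted for decrease in interburst interval relative to DMSO.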 In a few lines:
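Developing rat cortical networks on 48-well MEAs receive compound from the day of plating. Burst intervals from each active electrode are averaged per well, and AUC over the recording days is fitted in the negative direction against DMSO.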

The nature of test [8]: CCTE_Shafer_MEA_dev_inter_network_spike_interval_mean: CCTE's Neural Network Formation Assay for Mean Inter-network Spike Interval, Shafer Lab (AID 2284047).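 For AC50: potency for a decrease in mean inter-network spike interval below DMSO.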 In a few lines:
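Rat cortical cultures, 1.5 x 10^5 cells/well on 48-well MEA plates; continuous exposure days 0–12, medium and compound refreshed DIV 5, 9. Mean time between consecutive network-spike peaks; AUC across DIV 5/7/9/12; DMSO baseline, negative fitting direction.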

Test [9] is described as follows: CCTE_Shafer_MEA_dev_network_spike_number: CCTE's Neural Network Formation Assay for Number of Network Spikes, Shafer Lab (AID 2284048).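 For AC50: fit as a loss of signal meaning fewer network spikes than DMSO.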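 Note: synchronized bursts across electrodes counted on days 5 7 9 12 and integrated as AUC.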 In a few lines: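 Developing networks of primary rat cortical neurons are treated over 12 days starting at plating, with media and compound fully replaced on DIV 5 and 9. Network spike counts from four recording days are integrated as trapezoidal AUC.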

The nature of test [10]: CCTE_Shafer_MEA_dev_network_spike_peak: CCTE's Neural Network Formation Assay for Mean Number of Electrodes in Network Spike, Shafer Lab (AID 2284049).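 For AC50: fitted for loss of signal meaning fewer electrodes in network spikes than DMSO.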 In a few lines:
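Rat cortical primary culture, 1.5 x 10^5 cells/well, 48-well MEA (16 electrodes/well). Dosing day 0 through DIV 12, full media/compound exchange DIV 5, 9. AxIS adaptive spike detection; AUC over days 5/7/9/12; loss-of-signal vs DMSO.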

A short description of test [11]: CCTE_Shafer_MEA_dev_spike_duration_mean: CCTE's Neural Network Formation Assay for Mean Spike Duration, Shafer Lab (AID 2284051).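 For AC50: potency for a decrease in mean network spike duration versus DMSO.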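 Note: mean network spike duration pooled as area under curve over DIV 5 to 12 recordings.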 In a few lines:
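Readout is the average length of network spikes, clustered firing across electrodes, summed over DIV 5, 7, 9 and 12 as area under the curve. Neurons from rat cortex developed networks on MEA plates under continuous 12-day exposure.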

The nature of test [12]: CCTE_Shafer_MEA_dev_network_spike_duration_std: CCTE's Neural Network Formation Assay for Standard Deviation of Network Spike Duration, Shafer Lab (AID 2284052).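 Note: hits are decreases in network spike duration SD versus DMSO vehicle.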 The essentials: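 Read-out is the trapezoidal area-under-the-curve across recordings made on days 5, 7, 9 and 12, fitted in the negative direction against DMSO baseline. Neurons were primary rat cortical cells treated from day 0, with treatment renewed at each feed.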

Test [13] in a line: CCTE_Shafer_MEA_dev_per_network_spike_spike_number_mean: CCTE's Neural Network Formation Assay for Mean Number of Spikes in a Network Spike, Shafer Lab (AID 2284053).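 For AC50: fitted as decrease in spikes per network spike relative to DMSO.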 In a few lines: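 Continuous twelve-day exposure of developing rat cortical networks grown over 16 microelectrodes per well; spontaneous firing is captured at four time points, and the per-network-spike spike number is integrated over development by trapezoidal AUC.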

Test [14] in a line: CCTE_Shafer_MEA_dev_per_network_spike_spike_percent: CCTE's Neural Network Formation Assay for Percent of Spikes in a Network Spike, Shafer Lab (AID 2284054). In a few lines:
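Rat primary cortical cultures, 1.5 x 10^5 cells/well on MEA. Continuous compound exposure d0–12, medium/compound renewed DIV 5, 9. Network-spike spike % (0.05 s peak window), AUC over 4 recordings, DMSO baseline.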

Test [15] is described as follows: CCTE_Shafer_MEA_dev_LDH: CCTE's Lactate Dehydrogenase Assay for Cytotoxicity in the Neural Network Formation Assay, Shafer Lab (AID 2284068; active = hit-call score of the fitted dose curve at least 0.9, where 1 is the maximum;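 note: exposure for twelve days from plating with re-dosing on DIV 5 and 9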). The essentials: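 Cytotoxicity companion to network-formation recordings: rat cortical neurons received compound over 12 days of development, re-dosed at DIV 5 and 9 feeds. Viability was inferred from LDH enzyme activity relative to DMSO.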

The nature of test [16]: CCTE_Shafer_MEA_acute_AB: CCTE's Alamar Blue Assay for Cytotoxicity in the Neural Acute Assay, Shafer Lab (AID 2284069; active = hit-call score of the fitted dose curve at least 0.9, where 1 is the maximum;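 note: active compounds lower the viability signal compared with DMSO wells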). In a few lines:
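Metabolic activity in chemically exposed rat cortical neurons (MEA cultures, day 13/15 post-plating) measured via CellTiter Blue resazurin reduction, 544/590 nm fluorescence; fitted relative to DMSO, with signal loss indicating reduced viability.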
For orientation: The colour change of resazurin is a common sign of viable cells or microbes.

The nature of test [17]: UKN5_HCS_SBAD2_cell_viability: Viability Assessment in the University of Konstanz (UKN) Leist Lab Neurite Outgrowth Assay in human iPSC-derived immature Dorsal Root Ganglia Neurons (UKN5) (AID 2284056). In a few lines:
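iPSC-derived immature peripheral neurons (SBAD2) seeded on Matrigel with CHIR99021, SU5402 and DAPT, dosed 1 h later for 24 h. Viability from Hoechst H-33342 and calcein-AM live staining, high-content imaging; bidirectional fit versus DMSO.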

Test [18] is described as follows: UKN5_HCS_SBAD2_neurite_outgrowth: University of Konstanz (UKN) Leist Lab Neurite Outgrowth Assay in human iPSC-derived immature Dorsal Root Ganglia Neurons (UKN5) (AID 2284070). Particulars: actives raise or lower the signal. In a few lines: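 Read-out: calcein-AM-stained neurite area by high-content imaging, Hoechst H-33342 for viability, after 24 h exposure of iPSC-derived immature dorsal root ganglia neurons. Activity fitted in both directions relative to DMSO baseline.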

Results filed as inconclusive are left out. Some structures have more than one record in an assay (separate samples or runs), and their calls can disagree. Active and inactive are the calls of the source. Rule for the calls, unless noted: active = hit-call score of the fitted dose curve at least 0.9, where 1 is the maximum; inactive = score below 0.9.

In the case of `c1ccc2c(c1)-c1cccc3c1c-2cc1ccccc13`, the AC50 – broadly, the midpoint of the concentration-response curve, whichever way the signal moves – is 7570 nM (active) in [1], 5070 nM (active) in test [4], 6220 nM (active) in test [10] and 4480 nM (active) in test [11]. Besides, the outcome in [2], in test [3], in [5], in [6], in test [7] and in test [8] was inactive. Also, the molecule was classed as inactive in [9], in test [12], in test [13], in [14] and in [15].

As to `C[C@@H](Oc1ccc(CNC(=O)c2cccnc2Oc2ccc3c(c2)OCO3)c(F)c1)C(=O)O`, the outcome in test [2] was inactive.

Turning to `NCC(F)(F)C(F)(F)C(F)(F)C(F)(F)F`, the molecule was called inactive in test [1], in [3], in [4], in test [5], in test [6] and in [7]. Further, the outcome in test [8], in test [9], in test [10], in [11], in test [12] and in test [13] was inactive. Further, the outcome in test [14] was inactive.

In the case of `CCOc1ccc2[nH]cc(C(=O)NCc3ccccc3)c(=O)c2n1`, the AC50 is 1230 nM (active) in test [1] and 804 nM (active) in [4]. For the same molecule, the outcome in test [2], in test [3], in test [5], in [6], in [7] and in [8] was inactive. The call in test [9], in test [10], in test [11], in test [12], in test [13] and in test [14] was inactive.

As for `O=C(Cl)C(F)(F)C(F)(F)C(F)(F)C(=O)Cl`, the call in test [1], in test [3], in test [4], in test [5], in test [6] and in [7] was inactive. The molecule was classed as inactive in test [8], in [9], in test [10], in [11], in test [12] and in test [13]. In test [14], the molecule was called inactive.

In the case of `c1ccc2cc3ccccc3cc2c1`, the molecule was called inactive in test [1], in [3], in [4], in test [5], in test [6] and in test [7]. Besides, the molecule was called inactive in test [8], in [9], in [10], in [11], in test [12] and in test [13]. In addition, the call in test [14] and in test [15] was inactive. For the same molecule, in [14], the concentration at half-maximal activity (AC50) is 218 nM (active).

As for `COc1cc2c(c(OC)c1OC)-c1ccc(OC)c(=O)cc1[C@@H](NC(C)=O)CC2`, the AC50 in test [1] was 28.4 nM (active); in test [3] it was 27.6 nM (active); in test [4], 27 nM (active); in test [5], 6.47 nM (active); in [6], 6.51 nM (active); in test [7], 15.9 nM (active). Moreover, the concentration at half-maximal activity (AC50) in test [8] is 26.2 nM (active); in [9], 26 nM (active); in test [10] it was 26.1 nM (active); in [11], 24.8 nM (active); in test [12], 3.22 nM (active); in [13], 12.7 nM (active). Moreover, the AC50 in test [14] was 3 nM (active); in test [15] it was 16.7 nM (active). The result in [2] and in test [16] was inactive.

With `OC(O)(C(F)C(O)(O)C(F)(F)F)C(F)(F)F`, the AC50 in [1] is 3900 nM (active). The molecule was called inactive in test [1], in test [3], in test [4], in test [5], in test [6] and in test [7]. Further, the molecule was called inactive in [8], in [9], in test [10], in test [11], in test [12] and in test [13]. Further, the result in [14] and in test [15] was inactive.

Take `OC(Cn1cncn1)(Cn1cncn1)c1ccc(F)cc1F`: the outcome in [1], in test [3], in [5], in test [6], in test [7] and in test [9] was inactive. Besides, the result in test [10], in test [11], in test [12], in [13], in [14] and in test [15] was inactive. Further, in [8], the AC50 was 3830 nM (active).

Take `NC(=O)N1c2ccccc2C=Cc2ccccc21`: the molecule was classed as inactive in test [1], in test [3], in test [4], in test [5], in test [6] and in test [7]. For the same molecule, the molecule was classed as inactive in [8], in test [9], in test [10], in test [11], in [12] and in [13]. For the same molecule, the call in test [14], in [17], in test [15] and in test [18] was inactive.

Regarding `CCc1cccc(CC)c1N`, in test [2], the outcome was inactive.

On to `NC(=O)NN=Cc1ccc([N+](=O)[O-])o1`, for which the result in test [2] was inactive.

For the origin of these results see PubChem BioAssay (EPA / NIEHS).
